# PubChem BioAssay AID624481 (The Scripps Research Institute Molecular Screening Center, 2012)
# Values without a mark were called inactive. The source made the active and inactive calls. No stated cut-off is given here; in the data, active means inhibition above about 50%; inactive means the rest.
# Biological target: Prolyl endopeptidase-like (Mus musculus) (UniProt Q8C167)
# Test: mouse PREPL enzyme inhibition by screening hits – biochemical, gel-based competitive ABPP, fluorescence, HTS hits, PREPL inhibitor project (AID 624481)
# Settings: purified mouse PREPL, at 20 µM, active compounds read high
# Chain of Prolyl endopeptidase-like (Mus musculus) (Q8C167 whole entry, looked up): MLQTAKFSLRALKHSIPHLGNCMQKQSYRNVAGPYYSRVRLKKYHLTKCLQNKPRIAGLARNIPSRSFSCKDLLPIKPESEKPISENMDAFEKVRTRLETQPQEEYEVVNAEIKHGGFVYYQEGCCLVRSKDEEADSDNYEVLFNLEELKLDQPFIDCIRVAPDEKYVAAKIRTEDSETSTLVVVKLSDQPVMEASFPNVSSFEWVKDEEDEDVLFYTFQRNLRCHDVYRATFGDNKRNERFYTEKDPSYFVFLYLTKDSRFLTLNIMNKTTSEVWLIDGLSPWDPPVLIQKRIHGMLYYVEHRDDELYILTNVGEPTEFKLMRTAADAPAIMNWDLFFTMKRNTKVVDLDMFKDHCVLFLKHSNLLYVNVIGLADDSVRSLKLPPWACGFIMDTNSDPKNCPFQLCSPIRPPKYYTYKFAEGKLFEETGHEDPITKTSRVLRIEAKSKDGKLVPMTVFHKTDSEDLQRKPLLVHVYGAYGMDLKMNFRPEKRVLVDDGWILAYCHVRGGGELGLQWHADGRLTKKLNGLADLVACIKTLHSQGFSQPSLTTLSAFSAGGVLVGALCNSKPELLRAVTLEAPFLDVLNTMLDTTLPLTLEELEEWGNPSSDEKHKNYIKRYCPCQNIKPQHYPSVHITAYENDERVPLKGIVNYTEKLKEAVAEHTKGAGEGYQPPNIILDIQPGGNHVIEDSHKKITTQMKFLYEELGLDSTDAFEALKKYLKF
row,SMILES,inhibition
1,COc1ccc2[nH]c(C)c(CCNCc3cc(OC)c4c(c3)OCO4)c2c1,-15%
2,CC(C)Cc1[nH]c(=O)c(C#N)c2c1CCC2,57% (active)
3,COc1ccc2[nH]c(C)c(CCNCc3cn(C)c4ccccc34)c2c1,16%
4,CCOc1cccc(=NC2CCCCC2)c2c(C)[nH]c(C)c12,13%
5,Cc1ccc(CN2CCSc3ccc(C(=O)N4CCC5(CC4)OCCO5)cc32)cc1,-8%
6,O=C(c1ccc2c(c1)N(Cc1ccc(F)cc1)CCS2)N1CCC2(CC1)OCCO2,-13%
7,Brc1ccc(-[n+]2c(-c3ccccc3)cc(-c3ccccc3)cc2-c2ccccc2)cc1,-32%
8,O=C(c1ccc2c(c1)N(Cc1ccccc1)CCS2)N1CCC2(CC1)OCCO2,-19%
9,Clc1ccc(C[n+]2c(-c3ccccc3)cc(-c3ccccc3)cc2-c2ccccc2)cc1,-51%
10,Cc1ccc(C[n+]2c(-c3ccc(C)cc3)cc(-c3ccc(C)cc3)cc2-c2ccc(C)cc2)cc1,1%
11,C=CCn1c(O)c(C(CC)=NCc2ccc3c(c2)OCO3)c(=O)[nH]c1=O,32%
12,NC(N)=NN=Cc1ccc(N(c2ccccc2)c2ccccc2)cc1,-64%
13,C1=C(c2c[nH]c3ccccc23)CCNC1,-17%
14,C=CCn1c(O)c(C(CC)=NCCc2c[nH]c3ccccc23)c(=O)[nH]c1=O,43%
